Reference: PMC4336329 (PLoS ONE, 2015)
Screen size: about 310,000 compounds; about 2,200 (0.71%) showed an effect of 50% or more. The effect is printed as a negative number. The entries come from a sample that favours strong results as a whole.

Each molecule was assayed against human ether-à-go-go-related gene (hERG) potassium channel (human, UniProt Q12809) (assay: primary screen, population patch clamp on CHO cells stably expressing hERG; higher = less effect of the substance).
Chain of human ether-à-go-go-related gene (hERG) potassium channel (Q12809 whole entry, looked up): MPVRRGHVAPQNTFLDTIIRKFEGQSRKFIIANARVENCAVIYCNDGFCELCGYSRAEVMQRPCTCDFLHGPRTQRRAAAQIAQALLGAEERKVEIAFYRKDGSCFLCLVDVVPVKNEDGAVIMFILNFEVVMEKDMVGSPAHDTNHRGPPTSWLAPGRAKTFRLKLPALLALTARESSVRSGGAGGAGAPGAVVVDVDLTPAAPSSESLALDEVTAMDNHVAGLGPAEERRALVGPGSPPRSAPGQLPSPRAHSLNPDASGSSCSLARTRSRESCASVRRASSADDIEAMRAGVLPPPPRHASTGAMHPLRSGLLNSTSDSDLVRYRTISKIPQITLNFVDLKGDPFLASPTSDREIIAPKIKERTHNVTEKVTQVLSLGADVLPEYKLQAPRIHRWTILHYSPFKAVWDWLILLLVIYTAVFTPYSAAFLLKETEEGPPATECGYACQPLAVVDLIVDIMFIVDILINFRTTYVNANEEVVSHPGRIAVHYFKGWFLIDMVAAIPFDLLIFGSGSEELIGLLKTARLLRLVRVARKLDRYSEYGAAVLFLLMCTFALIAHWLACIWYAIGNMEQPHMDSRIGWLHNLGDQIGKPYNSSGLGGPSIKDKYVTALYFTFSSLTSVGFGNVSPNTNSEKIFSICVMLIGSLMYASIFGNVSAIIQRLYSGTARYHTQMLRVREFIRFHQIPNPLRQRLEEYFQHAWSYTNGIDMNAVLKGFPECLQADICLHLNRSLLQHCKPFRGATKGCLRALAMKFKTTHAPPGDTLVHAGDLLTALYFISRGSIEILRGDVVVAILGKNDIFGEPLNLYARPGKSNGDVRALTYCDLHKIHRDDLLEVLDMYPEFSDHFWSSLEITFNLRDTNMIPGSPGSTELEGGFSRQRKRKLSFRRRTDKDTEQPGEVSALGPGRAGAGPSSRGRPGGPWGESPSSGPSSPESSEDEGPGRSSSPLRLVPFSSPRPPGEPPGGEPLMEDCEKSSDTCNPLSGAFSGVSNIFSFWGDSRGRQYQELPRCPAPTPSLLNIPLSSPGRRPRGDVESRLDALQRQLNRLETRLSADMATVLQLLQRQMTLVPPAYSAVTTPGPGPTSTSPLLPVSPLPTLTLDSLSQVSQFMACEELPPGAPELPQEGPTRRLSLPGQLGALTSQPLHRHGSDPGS

SMILES | hERG current change (%, negative = inhibition) at 1uM
COc1ccc(CN2[C@@H](CC(C)=O)c3ccc(/C=C/C(C)=O)cc3S2(=O)=O)cc1 | -0.639%
O=C(CSc1nc2ccccc2c(=O)n1CCCO)NCc1ccccc1 | -4.26%
S=C(N/N=C/c1cccc2ccccc12)Nc1cccc(Cl)c1 | 11.3%
Clc1ccc(SCCCN2CCCCC2)cc1.O=C(O)C(=O)O | -24.5%
COC(=O)c1ccc(C(=O)NC2CC(C)(C)Cc3c2cnn3-c2ccc(F)cc2)nc1 (centres unmarked) | -0.769%
CCN(CC)CCCN(C(=O)c1ccco1)c1nc(-c2ccc(Cl)cc2)cs1.Cl | -25.5%
O=C(c1ccc(Cl)cc1)C1CCCN(Cc2ccc3ncccc3c2)C1 (centres unmarked) | -2.91%
CCOC(=O)CS(=O)(=O)c1ccc(O)cc1 | 26.2%
O=C(CCN1C(=O)/C(=C/C=C/c2ccccc2)SC1=S)Nc1nccs1 | -3%
O=C(c1ccc(C(F)(F)F)cc1)N1CCCCC1 | -4.21%
O=C(OCC(=O)C12CC3CC(CC(C3)C1)C2)c1cnccn1 | 8.15%
CCN(C(=O)CSc1nc2cc(Cl)ccc2c(=O)n1Cc1ccco1)C1CCS(=O)(=O)C1 (centres unmarked) | -70.2%
COc1ccc(OC)c(S(=O)(=O)NCC(=O)NC2CCCCCC2)c1 | 16%
CCN(CC)CCn1c(=N)n(CC(O)COc2ccccc2)c2ccccc21.Cl (centres unmarked) | -20.5%
Nc1nnc(C(F)(F)F)s1 | 4.92%
Cn1c(=O)c(C(=O)CN2CCN(Cc3ccc4c(c3)OCO4)CC2)c(N)n(Cc2ccccc2)c1=O | -40.4%
O=C(COc1ccccc1)N1CCN(C2CCCC2)CC1.O=C(O)C(=O)O | 8.65%
Cc1ccccc1C(=O)Nc1ccnn1C1CCN(CC2CC=CCC2)CC1 (centres unmarked) | -33.5%
Cc1ncc(CN2CCCC(C(=O)c3sccc3C)C2)s1 (centres unmarked) | 12.5%

SMILES | hERG current change (%, negative = inhibition) at 1uM
CCn1c(/C=C/Nc2ccccc2)[n+](CC)c2ccc(C(=O)OCC(F)(F)F)cc21.[I-] | -90.5%
CCc1ccc2c(CN3CCN(Cc4ccccc4)CC3)cc(=O)oc2c1 | -84.6%
COc1ccccc1CCNC(=O)C(=O)NCC1OCCN1S(=O)(=O)c1cc(F)ccc1F (centres unmarked) | 8.74%
CC(=O)N1CCN(c2ccccc2NC(=O)c2cc(Br)ccc2Cl)CC1 | -27%
Cc1nccn1CC(O)COc1ccc([N+](=O)[O-])cc1 (centres unmarked) | -41.3%
COc1ccc(/C=C(\NC(=O)c2ccc([N+](=O)[O-])cc2)C(=O)N2CCOCC2)cc1 | -54.9%
CCOC(=O)C1(CCOc2ccccc2)CCN(Cc2ccncc2)CC1 | -23.5%
CC12CCC(=O)N1C(C(=O)OCC(=O)Nc1cc(S(=O)(=O)N3CCCCC3)ccc1Cl)CS2 (centres unmarked) | 11.1%
COc1ccc(C(CCNCc2ccc(N(C)C)cc2)c2ccccc2)cc1 (centres unmarked) | -56.4%
Cc1ccc(CSc2nc3ccccc3c(=O)n2CCCC(=O)NCc2ccco2)cc1 | 1.62%
CCOc1ccc(CCNC(=O)c2cc(C)nc3ccccc23)cc1OCC | -10.6%
Cc1ccc(C(=O)N/C(=C\c2cccs2)C(=O)NCc2ccncc2)cc1 | -38.5%
CN1CCN(c2ccc([N+](=O)[O-])cc2C(=O)c2ccc(Cl)cc2)CC1 | -24.3%
O=C(Nc1ccc2c(c1)OCCO2)C1CCN(C(=O)c2ccc(F)cc2)CC1 | 5.7%
COc1nnc(-c2ccc(C)c(S(N)(=O)=O)c2)c2ccccc12 | 3.63%
COc1ccc(-c2nc(-c3cccs3)c(-c3cccs3)[nH]2)cc1OC | 20.3%
O=C1CC(c2ccc(S(=O)(=O)NC3CC3)cc2)CN1 (centres unmarked) | 2.43%
CCCOC1OC(=O)c2c1ccc(OC)c2OC (centres unmarked) | 11.9%
CCN(CC)Cc1c(O)ccc2occ(C(=O)c3ccccc3)c12 | -57.3%

SMILES | hERG current change (%, negative = inhibition) at 1uM
C=CCn1c(=N)c(C(=O)NCCCOC)cc2c(=O)n3cccc(C)c3nc21 | -64.2%
CC(C(=O)N1CCCC1)N(c1ccccc1)S(C)(=O)=O (centres unmarked) | 20.3%
COc1cccc(-c2nc(CS(=O)(=O)CC(=O)NCCC(C)C)c(C)o2)c1 | 14.4%
CCCCNC(=O)c1cc2c(=O)n3cccc(C)c3nc2n(CCN2CCOCC2)c1=N | -92.4%
CCOC(=O)C1=NN(c2ccc(C)cc2)C2(S1)SC(C(C)=O)=C(C)N2c1ccccc1 (centres unmarked) | 8.85%
CCOc1ccc(CCNC(=O)CN2CCN(Cc3ccccc3F)C2=O)cc1OCC | -0.385%
CCc1nnc(NC(=O)C2COc3ccccc3O2)s1 (centres unmarked) | 2.41%
N#Cc1ccc(N2CCOCC2)nc1 | 1.37%
CCCCN(C)C(=O)C1CCN(Cc2ccccn2)CC1.O=C(O)C(=O)O | 6.35%
COc1ccc(NC(=O)CN(C)C(=O)c2ccc(NC3CC3)c([N+](=O)[O-])c2)cc1 | -68.6%
CCN(CC(=O)NCc1ccc(F)cc1)S(=O)(=O)c1ccc(C)cc1 | -13.7%
Cc1nc(Nc2ccccc2)[nH]c(=O)c1CCC(C)C | 1.92%
C/C(Cl)=C/Cn1c(SCC(C)C)nc2c1c(=O)[nH]c(=O)n2C | 10%
CC1C(=O)NC(=O)C1c1ccccc1 (centres unmarked) | 13.3%
CCOc1ccc(OCC(=O)Nc2ccc(OC)cc2[N+](=O)[O-])cc1 | 8.89%
CCOC(=O)C1(Cc2ccccc2)CCN(Cc2cccn2-c2nccs2)CC1 | -69.8%
Cc1cc(C)nc(/N=C(\N)Nc2ccc(OCc3ccccc3)cc2)n1 | -28.8%
CN(C)S(=O)(=O)c1cccc(C(=O)OCC(=O)N2CCCC2=O)c1 | 12.1%
